A short description of the test: NCI Yeast Anticancer Drug Screen. Data for the rad50 strain (AID 155).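 Also: 0% = growth of vehicle-only cultures of the same strain.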 The following applies: S. cerevisiae rad50 strain growth inhibition, active compounds read high. As for the experimental part:
Growth inhibition of yeast strains with defined genetic alterations is measured as a screen for potential anti-cancer activity. Selected strains with alterations in DNA damage repair or cell cycle control were exposed to compounds and growth inhibition was measured relative to vehicle treated controls. The strain used in this assay is rad50

Where [1] appears, read: at 5.0 µM (retest, dose inferred, filed as 0.5).
[2] abbreviates: at 50.0 µM (retest, dose inferred, filed as 5.0).

Each structure is given as a SMILES string. The panel holds about 79,000 compounds, 15% with a hit somewhere; the sample as a whole holds those more often. A number with no mark means an inactive call. The source made the active and inactive calls. Rule as the data show it: active = growth inhibition above about 70%; inactive = the rest.

On to `O=C1CSC(=S)N1Cc1ccc(Cl)cc1Cl`, for which the growth inhibition reads like this: (at 1.2 µM) -6%; (at 3.7 µM) 26%; under setting [1], 29%; (at 11.0 µM) 99% (active); (at 33.0 µM) 99% (active); under setting [2], 98% (active). Also, the growth inhibition runs as follows: (at 50.0 µM) 99.1% (active); (at 100.0 µM) 98% (active).

Consider `CN(N=O)C(=O)N[C@@H](C=O)[C@@H](O)[C@H](O)[C@H](O)CO`, for which the growth inhibition reads like this: (at 1.2 µM) -1%; (at 3.7 µM) -1%; (at 11.0 µM) 4%; (at 33.0 µM) -1%; (at 50.0 µM) 3.9%; (at 100.0 µM) -2%.

For `Cc1ccc(N=Nc2ccc(O)c(C)c2)cc1`, the growth inhibition (at 1.2 µM) was 9%; the growth inhibition (at 3.7 µM) is 18%; the growth inhibition under setting [1] is 38%; the growth inhibition (at 11.0 µM) was 95% (active); the growth inhibition (at 33.0 µM) was 98% (active); the growth inhibition under setting [2] was 56%. Also, the growth inhibition reads like this: (at 50.0 µM) 91.2% (active); (at 100.0 µM) 94% (active).

For `N#C/C(=C\c1ccccc1)c1ccccc1F`, the growth inhibition runs as follows: (at 1.2 µM) -4%; (at 3.7 µM) 3%; under setting [1], 6%; (at 11.0 µM) -2%; (at 33.0 µM) 2%; under setting [2], 89% (active). Besides, the growth inhibition was 44.1% (at 50.0 µM) and 10% (at 100.0 µM).

As for `S=c1cn[nH]c2ccc(Br)cc12`, the growth inhibition is, setting by setting: (at 1.2 µM) -3%; (at 3.7 µM) -9%; under setting [1], -152%; (at 11.0 µM) 13%; (at 33.0 µM) 78% (active); under setting [2], 66%. The growth inhibition is, setting by setting: (at 50.0 µM) 69.5%; (at 100.0 µM) 85% (active).

Consider `COc1cc(CNc2ccc(C(C)C)cc2)cc(OC)c1OC`, for which the growth inhibition (at 1.2 µM) is 13%; the growth inhibition (at 3.7 µM) is 0%; the growth inhibition under setting [1] is -1%; the growth inhibition (at 11.0 µM) is -2%; the growth inhibition (at 33.0 µM) was -19%; the growth inhibition under setting [2] was -3%. In addition, the growth inhibition reads like this: (at 50.0 µM) 32.5%; (at 100.0 µM) 73% (active).

Source of the values: PubChem BioAssay (NCI).
